Only some compounds are listed: those with a hit (about 5% of all), similar ones and a draw of the others.
PREPL inh: inhibits the human prolyl oligopeptidase-like enzyme | Q4J6C6 | recombinant PREPL, fluorescence polarization activity-based probe | inhibition, % at 5.96 µM | 320,000 tested, 0.68% active | AID 2751;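 note: 0% = enzyme with DMSO and 100% = wells lacking enzyme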
Target sequence (Q4J6C6 whole entry, looked up): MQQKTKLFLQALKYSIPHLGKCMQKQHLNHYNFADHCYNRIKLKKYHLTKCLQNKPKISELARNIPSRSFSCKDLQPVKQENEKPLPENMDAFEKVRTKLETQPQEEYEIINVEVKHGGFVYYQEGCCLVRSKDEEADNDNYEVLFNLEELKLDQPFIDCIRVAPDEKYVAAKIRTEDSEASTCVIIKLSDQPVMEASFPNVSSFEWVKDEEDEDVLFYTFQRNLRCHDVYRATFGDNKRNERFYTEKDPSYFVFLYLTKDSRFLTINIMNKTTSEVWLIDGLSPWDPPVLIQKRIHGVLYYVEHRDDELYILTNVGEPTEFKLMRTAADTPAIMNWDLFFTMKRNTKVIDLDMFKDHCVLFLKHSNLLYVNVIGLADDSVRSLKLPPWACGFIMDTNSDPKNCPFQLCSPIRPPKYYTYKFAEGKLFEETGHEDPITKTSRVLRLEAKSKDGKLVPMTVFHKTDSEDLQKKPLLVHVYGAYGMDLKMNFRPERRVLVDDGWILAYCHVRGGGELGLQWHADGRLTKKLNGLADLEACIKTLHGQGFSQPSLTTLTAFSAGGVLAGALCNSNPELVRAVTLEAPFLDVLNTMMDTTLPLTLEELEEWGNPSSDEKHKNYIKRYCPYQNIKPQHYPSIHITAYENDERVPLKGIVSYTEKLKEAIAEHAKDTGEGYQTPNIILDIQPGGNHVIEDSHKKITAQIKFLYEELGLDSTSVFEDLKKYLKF
CHT block: inhibitors of human choline transporter CHT; Q9GZV3; CHT-expressing cells, membrane potential dye, choline response; active compounds read low; B-score at 10 µM; 310,000 tested, 0.86% active; AID 488975;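 active = B-score over 3 SD under the library average, and starting fluorescence ratio not unusually high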;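 note: choline stimulus applied at its EC90 after an EC20 pre-addition; B-score computed on integrated fluorescence ratio after choline addition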
ALR H2O2 inh: human ALR oxidase inhibition via reduced H2O2 | P55789 | purified ALR, DTT oxidation, H2O2 HRP-luminol luminescence | inhibition, % (test concentration not listed) | 290,000 tested, 3.8% active;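 active = mean replicate inhibition above about 79%, with every replicate also reaching it, limit read from the data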
AI-2 QS mod: Vibrio harveyi AI-2 quorum sensing modulation; Vibrio harveyi JMH597 AI-2 luminescence/OD600 ratio, 9 h; active compounds read low; strain lacks LuxN and CqsS sensors; 0 = neutral-control median; activity change, % at 7.5 µM; 300,000 tested, 0.4% active; in the data active = activity change below about -75%, passing the limit was not always enough;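 note: luminescence divided by OD600 gain over 9 h not by final OD600 alone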
CHT PAM: allosteric activators of human choline transporter CHT; Q9GZV3; CHT-expressing cells, membrane potential dye, choline EC20; active compounds read high; LV-AA mutant CHT in HEK293 cells; B-score at 10 µM; 310,000 tested, 0.49% active;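 active = initial fluorescence not abnormally high and integrated response B-score, plate-corrected, over 3 SD above library mean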
PREPL inh cf: confirmation of human PREPL enzyme inhibitors. AID 2803. shares compounds with PREPL inh. 2,000 tested, 67% active. inhibition, % at 5.96 µM. recombinant PREPL, fluorescence polarization activity probe;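 note: 0% = protein with DMSO and 100% = wells lacking protein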
Numbers without * were called inactive; i = inactive; ? = inconclusive; nt = not tested or not shown; ! = not active in a repeat. Cut-off read from the data, not from the text of the source, unless noted: active = inhibition above about 43%; inactive = the rest.

SMILES | PREPL inh | CHT block | ALR H2O2 inh | AI-2 QS mod | CHT PAM | PREPL inh cf
CCCCN(C)CCCNC(=O)c1cn(CC)c2ccc(S(=O)(=O)N3CCc4ccccc4C3)cc2c1=O | 18 | i | -1 | 5 | i | nt
O=[N+]([O-])c1ccc(CN2CCN(c3ccc([N+](=O)[O-])cc3)CC2)cc1 | 45* | i | -1 | 17 | i | 51*
Cc1ccccc1C(=O)Nc1cccc(C(=O)N/N=C/c2ccccn2)c1 | 5 | i | 1 | 6 | i | nt
c1coc(-c2nnc(-c3ccco3)nn2)c1 | 2 | i | nt | 35 | i | nt
NS(=O)(=O)c1cccc(NC(=O)COC(=O)CCC(=O)c2cccs2)c1 | 9 | nt | -2 | nt | nt | nt
COc1cc(/C=C2\SC(N3CCC(C)CC3)=NC2=O)ccc1O | 44* | i | 90* | 26 | i | 12
CC1CCCCC1NC(=O)C1CCC(CNS(=O)(=O)c2ccccc2)CC1 (stereo unspecified) | 2 | i | -5 | 18 | i | nt
CCOc1ccc(Cc2nnc(SCC(=O)Nc3ccccc3)n(N)c2=O)cc1 | 3 | i | -2 | 34 | i | nt
CCn1c(O)c(/C=N/N=C/c2ccccc2)c2ccc(C3=NNC(=O)CC3)cc21 | 72* | i | 37 | 16 | i | 65*
C[C@H](CO)N1C[C@H](C)[C@@H](CN(C)C(=O)Nc2ccc(C(F)(F)F)cc2)Oc2ccc(NC(=O)c3ccncc3)cc2C1=O | 51* | nt | -6 | nt | nt | 46*
C[C@H](NC(=O)c1ncn(C)c1C(=O)N[C@@H](C)c1ccccc1)c1ccccc1 | 7 | nt | -3 | nt | nt | nt
Cc1ccc(CSc2ccc3nnc(-c4ccccn4)n3n2)cc1 | 50* | i | nt | 29 | i | 39
Oc1cc(Nc2ccncc2)cc2cccnc12 | 47* | nt | -8 | nt | nt | 51*
Brc1ccc(C=Nc2ccc(Nc3ccccc3)cc2)s1 | 99* | i | nt | 20 | i | 13
COC(=O)c1ccc(N2CCN(c3ccccc3)CC2)c(NC(=O)C2CC2)c1 | 50* | i | 37 | 19 | i | 39
Cc1cc(C)n2c(SCC(=O)NC3CCCC(C)C3C)nnc2n1 (stereo unspecified) | 5 | i | -6 | 27 | i | nt
CN(C)c1ccc(NC(=O)c2cccc(C(=O)Nc3ccc(N(C)C)cc3)n2)cc1 | 72* | i | ? | 26 | i | 70*
OC1CCN(c2c3c(nc4cc(-c5cccc(F)c5)nn24)CCCC3)CC1 | 44* | i | 2 | 21 | i | 30
Cc1cccc(C2CC(c3ccc(Cl)cc3)Nc3nc(N)nn32)c1 (stereo unspecified) | 52* | i | 5 | 24 | i | 52*
Cc1ccc(Nc2nc(NCc3ccco3)c3ccccc3n2)cc1 | 57* | i | 26 | 19 | i | 45*
Cc1nnc(SCC(=O)Nc2ccc3c(c2)OCCO3)n1N | -1 | i | -4 | 3 | i | nt
COc1cc(CNc2ccc3[nH]c(=O)[nH]c3c2)ccc1OCc1ccccc1 | 22 | i | 68 | 35 | i | nt
CC(C)C[C@@H](C(=O)NC1CCN(Cc2ccccc2)CC1)N1C(=O)N2CCc3c([nH]c4ccccc34)[C@@]2(C)C1=O | 44* | i | -4 | 3 | i | 33
C[C@@H]1NC(=O)[C@H](CCCN=C(N)N)NC(=O)c2cc([N+](=O)[O-])cc(I)c2NCCC[C@@H](C(N)=O)NC1=O | 43* | i | -2 | 17 | i | 22
O=C(C1=C[C@@H](c2ccc(Br)cc2)C[C@@H](OCc2ccc(CO)cc2)O1)N1CCN(Cc2ccccc2)CC1 | 66* | i | -8 | 34 | i | 53*
SMILES | PREPL inh | CHT block | ALR H2O2 inh | AI-2 QS mod | CHT PAM | PREPL inh cf
Oc1nc(Nc2cccc(Cl)c2)sc1/C=C1\C=Nc2ccccc21 | 56* | i | -1 | 35 | i | 64*
CC(C)OC(=O)n1c(=S)oc2ccccc21 | 4 | i | 1 | 1 | i | nt
O=S(=O)(c1ccccc1F)N1CCC(c2nc3ccccc3[nH]2)CC1 | 3 | i | 0 | 17 | i | nt
CC(C)OP(=O)(OC(C)C)C(C)NC(=O)Cc1ccccc1 (stereo unspecified) | 3 | i | -14 | 44 | i | nt
COc1ccc(/C=C/c2cc[n+](C(=O)Cc3ccccc3)cc2)cc1 | 45* | i | 2 | -71 | i | 28
CC(C)Nc1nnc(SCC(=O)Nc2ccc3c(c2)C(=O)c2ccccc2C3=O)s1 | 44* | i | -4 | 44 | i | 52*
Cc1ccccc1OCC(O)Cn1c(=N)n(CCN2CCOCC2)c2ccccc21 (stereo unspecified) | 56* | i | -23 | -3 | i | 45*!
C[C@@H]1CN([C@@H](C)CO)C(=O)Cc2cc(NC(=O)Nc3cccc4ccccc34)ccc2O[C@@H]1CN(C)S(C)(=O)=O | 45* | nt | -17 | nt | nt | 43
COC(=O)Cc1c(C)c2ccc(OCC(=O)c3ccc(OC)c(OC)c3)cc2oc1=O | 19 | i | -3 | 6 | i | nt
O=C1CC2(CCOCC2)Oc2ccc3ccccc3c21 | -43 | i | -11 | 10 | i | nt
Cc1cc(C)c2nc(C)cc(N/N=C/c3ccc(O)cc3)c2c1 | 72* | i | 99* | 3 | i | 68*
Cc1ccc2[nH]c3c(c2c1)CCc1cn[nH]c1-3 | 47* | i | 99* | 15 | i | 25
CCCNC(=O)CN1CCN(c2cc3ccccc3c(Cl)n2)CC1 | 11 | i | -1 | 7 | i | nt
CCC(CO)Oc1cc(NCc2cccc(Cl)c2)c2ncn(C(C)C)c2c1 (stereo unspecified) | 57* | nt | 8 | nt | nt | 38
Cn1c(CNC(=O)C2CCC(=O)N(CCc3cccc(F)c3)C2)nc2ccccc21 (stereo unspecified) | -1 | i | -2 | 21 | i | nt
